Test results taken from the supplement of paper PMC11732987, “Enantioselective OTUD7B fragment discovery through chemoproteomics screening and high-throughput optimisation” (Communications Chemistry, 2025).

Assays:
Assay in all cases: log2 ratio of Biotin-Ahx-Ub-VS probe labelling (fragment/DMSO); higher = less target engagement (more negative = stronger competition), active = hit call of the paper (q ≤ 0.05, log2 ratio ≤ -1)
Settings in all cases: compound concentration: 200 uM; treatment time: 3 h
[1] = target: T1, USP19 (UniProt O94966)
T1 sequence (whole entry): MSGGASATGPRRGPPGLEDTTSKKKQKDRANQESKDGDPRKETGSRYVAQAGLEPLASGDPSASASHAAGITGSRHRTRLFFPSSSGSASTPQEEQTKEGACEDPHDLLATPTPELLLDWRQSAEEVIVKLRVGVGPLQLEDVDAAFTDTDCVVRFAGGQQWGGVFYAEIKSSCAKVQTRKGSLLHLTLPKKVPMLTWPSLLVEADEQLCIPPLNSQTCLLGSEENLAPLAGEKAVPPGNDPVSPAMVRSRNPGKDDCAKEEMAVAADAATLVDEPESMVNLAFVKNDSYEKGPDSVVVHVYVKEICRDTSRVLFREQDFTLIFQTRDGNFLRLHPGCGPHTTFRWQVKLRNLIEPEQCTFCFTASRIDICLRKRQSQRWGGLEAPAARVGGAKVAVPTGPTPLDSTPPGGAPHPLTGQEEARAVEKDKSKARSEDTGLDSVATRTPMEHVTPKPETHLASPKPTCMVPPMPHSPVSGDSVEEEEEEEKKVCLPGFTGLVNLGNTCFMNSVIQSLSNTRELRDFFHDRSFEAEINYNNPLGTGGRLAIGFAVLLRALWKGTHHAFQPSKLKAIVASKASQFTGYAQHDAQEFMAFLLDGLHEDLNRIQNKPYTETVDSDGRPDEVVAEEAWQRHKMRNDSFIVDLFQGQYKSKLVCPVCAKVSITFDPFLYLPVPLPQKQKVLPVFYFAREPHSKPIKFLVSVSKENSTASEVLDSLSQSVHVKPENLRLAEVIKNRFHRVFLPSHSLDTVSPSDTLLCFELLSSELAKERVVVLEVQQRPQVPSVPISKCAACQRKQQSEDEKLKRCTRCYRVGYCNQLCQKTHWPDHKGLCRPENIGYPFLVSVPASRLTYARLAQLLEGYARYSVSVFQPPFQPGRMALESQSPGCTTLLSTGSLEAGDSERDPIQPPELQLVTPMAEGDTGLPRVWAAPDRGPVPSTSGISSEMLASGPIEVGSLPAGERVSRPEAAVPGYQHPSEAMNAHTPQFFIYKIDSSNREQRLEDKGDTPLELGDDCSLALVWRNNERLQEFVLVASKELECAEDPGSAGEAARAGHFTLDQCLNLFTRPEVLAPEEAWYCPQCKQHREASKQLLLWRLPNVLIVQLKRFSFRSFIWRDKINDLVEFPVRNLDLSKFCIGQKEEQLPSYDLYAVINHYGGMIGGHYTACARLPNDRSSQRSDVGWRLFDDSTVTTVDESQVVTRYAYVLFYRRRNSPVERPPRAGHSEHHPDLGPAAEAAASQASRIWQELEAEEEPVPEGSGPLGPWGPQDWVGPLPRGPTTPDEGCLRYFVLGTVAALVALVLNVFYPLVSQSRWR
Method in brief: (§1)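 Each value is an average log2 ratio of fragment to vehicle, tested by unpaired t-test. The underlying Spectronaut label-free quantities were global-median-normalised, and only proteins with ≥2 unique peptides were included. Triplicate HEK293T lysate samples (495 µg) were exposed to fragment at 200 µM or vehicle for 3 h, then to Biotin-Ahx-Ub-VS at 0.5 µM final for 1 h, before NeutrAvidin enrichment of labelled DUBs, LysC and trypsin digestion, and diaPASEF LC-MS/MS.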

[2] = target: T2, USP22 (UniProt Q9UPT9)
T2 sequence (whole entry): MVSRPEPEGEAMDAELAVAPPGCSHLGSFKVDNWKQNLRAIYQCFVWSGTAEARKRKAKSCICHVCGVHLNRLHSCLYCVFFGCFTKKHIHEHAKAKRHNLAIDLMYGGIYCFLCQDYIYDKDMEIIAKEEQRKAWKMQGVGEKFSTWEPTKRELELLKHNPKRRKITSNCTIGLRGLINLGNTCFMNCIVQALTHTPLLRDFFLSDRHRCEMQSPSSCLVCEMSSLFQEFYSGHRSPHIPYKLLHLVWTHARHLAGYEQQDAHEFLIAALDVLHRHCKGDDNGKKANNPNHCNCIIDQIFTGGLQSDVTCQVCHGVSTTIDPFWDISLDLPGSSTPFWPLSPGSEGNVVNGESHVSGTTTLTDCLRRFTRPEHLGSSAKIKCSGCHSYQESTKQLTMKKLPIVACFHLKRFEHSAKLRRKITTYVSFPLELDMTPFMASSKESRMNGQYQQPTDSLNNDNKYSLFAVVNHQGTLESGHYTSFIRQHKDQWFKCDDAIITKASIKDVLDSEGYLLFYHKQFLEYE
Method in brief: as §1

[3] = target: USP24 (UniProt Q9UPU5)
USP24, sequence (Q9UPU5 whole entry): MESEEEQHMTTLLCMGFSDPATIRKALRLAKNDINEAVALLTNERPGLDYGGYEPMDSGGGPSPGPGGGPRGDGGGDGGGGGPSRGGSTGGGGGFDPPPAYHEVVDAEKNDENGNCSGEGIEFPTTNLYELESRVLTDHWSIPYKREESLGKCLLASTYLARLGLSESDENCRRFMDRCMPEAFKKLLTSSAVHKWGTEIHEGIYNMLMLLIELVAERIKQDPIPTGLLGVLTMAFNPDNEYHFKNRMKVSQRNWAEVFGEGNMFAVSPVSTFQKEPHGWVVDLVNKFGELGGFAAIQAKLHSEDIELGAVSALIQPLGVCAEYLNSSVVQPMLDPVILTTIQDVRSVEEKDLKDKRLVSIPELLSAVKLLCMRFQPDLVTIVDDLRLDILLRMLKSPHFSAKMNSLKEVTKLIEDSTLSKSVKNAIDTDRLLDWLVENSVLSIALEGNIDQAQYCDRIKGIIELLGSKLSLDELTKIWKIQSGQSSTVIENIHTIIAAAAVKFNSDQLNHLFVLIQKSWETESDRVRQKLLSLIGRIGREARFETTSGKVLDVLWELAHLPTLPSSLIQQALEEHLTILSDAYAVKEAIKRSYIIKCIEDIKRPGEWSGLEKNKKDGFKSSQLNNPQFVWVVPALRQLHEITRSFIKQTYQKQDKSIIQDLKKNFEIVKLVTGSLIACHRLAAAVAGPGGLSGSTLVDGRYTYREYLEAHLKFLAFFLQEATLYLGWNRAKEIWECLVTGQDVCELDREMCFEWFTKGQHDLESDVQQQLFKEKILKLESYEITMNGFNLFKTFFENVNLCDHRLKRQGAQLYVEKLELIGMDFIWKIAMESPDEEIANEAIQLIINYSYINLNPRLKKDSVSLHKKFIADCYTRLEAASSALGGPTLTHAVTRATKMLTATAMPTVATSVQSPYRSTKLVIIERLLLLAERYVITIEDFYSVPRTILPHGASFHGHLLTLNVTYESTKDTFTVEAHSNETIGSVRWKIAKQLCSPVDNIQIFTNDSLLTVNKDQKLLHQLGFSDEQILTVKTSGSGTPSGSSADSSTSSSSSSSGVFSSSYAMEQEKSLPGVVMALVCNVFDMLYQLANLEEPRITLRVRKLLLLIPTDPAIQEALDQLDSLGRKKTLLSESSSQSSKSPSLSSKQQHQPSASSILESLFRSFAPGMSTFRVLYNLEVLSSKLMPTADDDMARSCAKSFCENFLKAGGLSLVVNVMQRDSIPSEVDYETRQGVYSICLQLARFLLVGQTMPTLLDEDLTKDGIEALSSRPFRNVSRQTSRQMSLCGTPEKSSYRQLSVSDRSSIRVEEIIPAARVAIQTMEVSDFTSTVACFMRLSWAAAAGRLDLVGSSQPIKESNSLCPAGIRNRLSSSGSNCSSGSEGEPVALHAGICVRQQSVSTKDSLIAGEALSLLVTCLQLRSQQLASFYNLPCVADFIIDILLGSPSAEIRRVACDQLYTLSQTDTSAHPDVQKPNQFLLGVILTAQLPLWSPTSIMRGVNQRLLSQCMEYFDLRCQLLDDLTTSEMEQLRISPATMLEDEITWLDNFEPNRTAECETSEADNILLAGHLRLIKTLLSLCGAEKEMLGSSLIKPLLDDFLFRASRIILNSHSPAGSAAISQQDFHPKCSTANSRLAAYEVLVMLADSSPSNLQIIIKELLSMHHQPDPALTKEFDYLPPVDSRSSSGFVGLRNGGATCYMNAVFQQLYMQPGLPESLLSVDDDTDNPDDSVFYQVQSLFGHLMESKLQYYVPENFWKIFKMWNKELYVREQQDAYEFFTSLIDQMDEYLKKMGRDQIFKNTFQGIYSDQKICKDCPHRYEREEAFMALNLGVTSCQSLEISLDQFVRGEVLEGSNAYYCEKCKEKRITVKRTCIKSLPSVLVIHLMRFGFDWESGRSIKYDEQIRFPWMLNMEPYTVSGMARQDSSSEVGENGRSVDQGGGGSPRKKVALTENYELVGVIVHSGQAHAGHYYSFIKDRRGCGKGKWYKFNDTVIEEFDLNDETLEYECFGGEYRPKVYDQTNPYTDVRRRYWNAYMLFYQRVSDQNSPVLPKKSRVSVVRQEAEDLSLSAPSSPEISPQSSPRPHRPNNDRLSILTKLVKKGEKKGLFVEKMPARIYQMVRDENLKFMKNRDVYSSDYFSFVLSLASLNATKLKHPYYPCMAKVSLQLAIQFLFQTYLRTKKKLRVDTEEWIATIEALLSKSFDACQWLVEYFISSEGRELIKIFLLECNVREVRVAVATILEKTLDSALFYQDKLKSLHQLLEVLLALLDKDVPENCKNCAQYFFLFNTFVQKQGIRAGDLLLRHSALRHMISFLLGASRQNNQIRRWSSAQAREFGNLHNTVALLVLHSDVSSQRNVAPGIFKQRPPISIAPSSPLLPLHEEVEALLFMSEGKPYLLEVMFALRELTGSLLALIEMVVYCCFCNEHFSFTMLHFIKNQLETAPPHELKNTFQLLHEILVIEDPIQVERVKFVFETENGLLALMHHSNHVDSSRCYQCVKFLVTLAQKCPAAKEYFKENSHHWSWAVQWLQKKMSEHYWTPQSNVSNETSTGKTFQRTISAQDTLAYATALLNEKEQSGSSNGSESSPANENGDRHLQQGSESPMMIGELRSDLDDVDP
Method in brief: as §1

[4] = target: T3, USP25 (UniProt Q9UHP3)
T3 sequence (whole entry): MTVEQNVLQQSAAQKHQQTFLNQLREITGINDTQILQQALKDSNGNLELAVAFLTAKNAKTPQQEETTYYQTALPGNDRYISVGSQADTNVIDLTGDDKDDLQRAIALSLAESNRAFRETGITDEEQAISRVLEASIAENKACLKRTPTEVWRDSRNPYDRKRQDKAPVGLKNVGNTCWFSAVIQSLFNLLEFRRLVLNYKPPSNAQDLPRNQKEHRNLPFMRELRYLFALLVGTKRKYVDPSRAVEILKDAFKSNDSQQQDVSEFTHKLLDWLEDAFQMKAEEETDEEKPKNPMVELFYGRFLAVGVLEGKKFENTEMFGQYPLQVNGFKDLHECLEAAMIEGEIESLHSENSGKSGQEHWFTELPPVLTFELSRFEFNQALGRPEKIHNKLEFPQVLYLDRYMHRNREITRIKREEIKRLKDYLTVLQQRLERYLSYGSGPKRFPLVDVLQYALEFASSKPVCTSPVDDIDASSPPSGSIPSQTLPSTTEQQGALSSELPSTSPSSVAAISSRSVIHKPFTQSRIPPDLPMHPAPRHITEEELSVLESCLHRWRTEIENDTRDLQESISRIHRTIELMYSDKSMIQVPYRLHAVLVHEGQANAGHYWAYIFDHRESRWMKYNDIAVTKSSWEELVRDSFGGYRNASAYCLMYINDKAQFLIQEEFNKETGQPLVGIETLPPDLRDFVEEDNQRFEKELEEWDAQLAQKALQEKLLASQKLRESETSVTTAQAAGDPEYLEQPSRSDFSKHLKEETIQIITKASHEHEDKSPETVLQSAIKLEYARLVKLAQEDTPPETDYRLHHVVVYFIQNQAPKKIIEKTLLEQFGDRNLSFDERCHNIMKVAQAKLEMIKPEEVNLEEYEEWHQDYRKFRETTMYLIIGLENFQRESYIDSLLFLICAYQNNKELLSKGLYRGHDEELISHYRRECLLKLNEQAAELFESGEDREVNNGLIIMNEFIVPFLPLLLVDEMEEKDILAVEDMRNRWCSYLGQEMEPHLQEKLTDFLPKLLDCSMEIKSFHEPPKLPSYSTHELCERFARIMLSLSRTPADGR
Method in brief: as §1

[5] = target: T4, USP28 (UniProt Q96RU2)
T4 sequence (whole entry): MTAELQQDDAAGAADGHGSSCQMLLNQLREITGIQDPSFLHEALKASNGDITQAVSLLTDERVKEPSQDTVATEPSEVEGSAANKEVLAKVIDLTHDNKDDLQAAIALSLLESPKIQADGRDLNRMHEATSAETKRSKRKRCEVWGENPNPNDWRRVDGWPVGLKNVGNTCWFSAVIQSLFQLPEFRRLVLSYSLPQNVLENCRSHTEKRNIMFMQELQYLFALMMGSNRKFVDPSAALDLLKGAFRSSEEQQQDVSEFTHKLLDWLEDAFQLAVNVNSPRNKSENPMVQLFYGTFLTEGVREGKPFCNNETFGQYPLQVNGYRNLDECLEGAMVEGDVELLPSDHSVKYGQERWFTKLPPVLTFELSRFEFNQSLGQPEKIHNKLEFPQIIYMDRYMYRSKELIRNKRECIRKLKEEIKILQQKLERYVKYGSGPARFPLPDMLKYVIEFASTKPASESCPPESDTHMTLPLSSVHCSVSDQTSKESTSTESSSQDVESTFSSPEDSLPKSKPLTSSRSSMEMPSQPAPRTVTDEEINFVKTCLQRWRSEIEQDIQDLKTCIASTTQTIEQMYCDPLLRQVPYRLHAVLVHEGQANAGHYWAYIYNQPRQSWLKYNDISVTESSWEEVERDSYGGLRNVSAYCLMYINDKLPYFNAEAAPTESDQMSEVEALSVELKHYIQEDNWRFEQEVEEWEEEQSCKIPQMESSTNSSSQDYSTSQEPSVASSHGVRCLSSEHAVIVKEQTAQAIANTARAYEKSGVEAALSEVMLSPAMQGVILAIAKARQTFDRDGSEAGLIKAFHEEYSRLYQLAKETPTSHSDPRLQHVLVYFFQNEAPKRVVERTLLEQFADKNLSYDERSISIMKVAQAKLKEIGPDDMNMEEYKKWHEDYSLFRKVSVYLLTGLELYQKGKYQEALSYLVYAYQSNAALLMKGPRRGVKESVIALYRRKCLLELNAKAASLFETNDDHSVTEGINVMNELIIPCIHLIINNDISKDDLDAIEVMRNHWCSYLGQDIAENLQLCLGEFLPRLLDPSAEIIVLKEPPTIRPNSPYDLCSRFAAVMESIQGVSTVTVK
Method in brief: as §1

Measured: log2 ratio of Biotin-Ahx-Ub-VS probe labelling

Cl.Cn1nc2c(c1CNC(=O)CCl)CCCC2
inactive: [1] 0.00104 | [2] -0.0746 | [3] -0.0442 | [4] -0.147 | [5] -0.325
